# Assay outcomes as filed in PubChem.
# Shown are actives, neighbours in structure and some others; about 6.1% of the full set was active somewhere.
# TGFb inhibitor – inhibitors of TGF-b signaling. Potency, µM (top dose mostly 46.1 µM), without a hit: at the highest dose activity, negative = inhibition, hits mostly inhibitors. actives 1.2% (n = 410,000). HepG2 CAGA-GFP TGF-b/SMAD3 reporter, GFP fluorescence, 18 h; TGF-beta stimulated, 500 pg/mL final; note: potency is the fitted concentration of half-maximal effect; % is set by controls: 0 for no effect and ±100 for the full control effect; nearly all actives have a fitted effect of over 65% in size
#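 Smad-responsive CAGA-GFP expression was quantified in HEPG2 cells exposed to compounds and 500 pg/mL final TGF-beta for 18 h at 37 degrees C; unstimulated wells defined full inhibition.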
# HepG2 viability – kills HepG2 cells in TGF-b inhibitor counter-screen. AID 588856. Potency, µM (highest dose often 46.1 µM), inactives show top-dose activity change, negative = cytotoxicity, most hits filed as cytotoxic. HepG2 CAGA-GFP viability, ATP luminescence, 18 h. actives 0.76% (n = 410,000); note: potency is the fitted concentration of half-maximal effect
#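 HepG2 CAGA-GFP cells (1000/well, DMEM with 1% FBS) received compound, then TGF-beta at 500 pg/mL final, and were incubated 18 hours at 37 degrees C. Viability was read by CellTiter-Glo luminescence. Media-only wells were set as complete cell-killing and DMSO as no toxicity.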
# RORgamma inh – inhibitors of mouse ROR gamma transcriptional activity; Drosophila S2 Gal4-RORgamma UAS-luciferase reporter, 20 h; actives 5.4% (n = 310,000); Potency, µM (doses to about 53.6 µM), inactives show top-dose activity change, negative = inhibition, actives largely listed as inhibitors; note: potency is the fitted concentration of half-maximal effect; % is set by controls: 0 for no effect and ±100 for the full control effect; nearly all actives have a fitted effect of over 60% in size
# Target sequence (P51450 whole entry, looked up, the tested form may be a part): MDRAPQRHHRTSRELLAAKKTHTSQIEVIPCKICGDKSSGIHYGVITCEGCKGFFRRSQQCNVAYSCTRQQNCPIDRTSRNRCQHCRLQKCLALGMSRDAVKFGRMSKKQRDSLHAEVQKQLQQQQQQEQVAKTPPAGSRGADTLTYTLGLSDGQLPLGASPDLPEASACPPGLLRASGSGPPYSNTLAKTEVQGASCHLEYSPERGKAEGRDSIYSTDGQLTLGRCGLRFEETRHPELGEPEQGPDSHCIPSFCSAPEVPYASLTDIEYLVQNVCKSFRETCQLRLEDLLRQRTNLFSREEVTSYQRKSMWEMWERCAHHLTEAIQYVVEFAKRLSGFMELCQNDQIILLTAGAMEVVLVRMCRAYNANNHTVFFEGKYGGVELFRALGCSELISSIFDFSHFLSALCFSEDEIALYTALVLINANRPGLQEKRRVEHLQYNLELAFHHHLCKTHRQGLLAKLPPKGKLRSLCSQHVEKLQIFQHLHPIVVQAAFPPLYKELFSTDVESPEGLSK
#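 Stably transfected Drosophila Schneider cells are the test system, with ROR gamma fused to Gal4 and luciferase under UAS control; luminescence is read after 20 hr of 700 uM copper sulfate induction at ambient temperature.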
# Gal4-VP16 FLuc – counter-screen for ROR gamma inhibitors: Gal4-VP16 reporter. Drosophila S2 Gal4-VP16 UAS-luciferase, luminescence, 20 h. Potency, µM (highest dose often 53.6 µM), for inactives: at the highest dose activity, negative = inhibition, most hits filed as inhibitors. actives 3.5% (n = 310,000);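 note: Gal4-VP16 expression switched on by copper sulfate through the metallothionein promoter; potency is the fitted concentration of half-maximal effect; % is set by controls: 0 for no effect and ±100 for the full control effect; nearly all actives have a fitted effect of over 50% in size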
# ATXN2 expr inh – reduces ATXN2 reporter expression in HEK-293 cells. HEK-293 ATXN2-luciferase reporter, luminescence, 24 h. actives 0.72% (n = 360,000). Potency, µM (series often up to 57 µM), for inactives: at the top dose activity change, negative = inhibition, actives largely listed as inhibitors. AID 1745845; note: potency is the fitted concentration of half-maximal effect; % is set by controls: 0 for no effect and ±100 for the full control effect; nearly all actives have a fitted effect of over 55% in size
#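 ATXN2-luciferase reporter cells (luciferase flanked by upstream and downstream ATXN2 gene portions) were treated 24 h at 37 °C with compounds at up to 57 uM. SteadyGlo luminescence gave expression; GF-AFC fluorescence gave viability.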
# ATXN viability – reduces viability in counter-screen for ATXN expression inhibitors. actives 0.49% (n = 400,000). AID 651635. Potency, µM (top dose mostly 56.7 µM), usual class: cytotoxic. S2 cells (HEK-293 line with an ATXN2-luciferase reporter) viability, CellTiter-Fluor protease fluorescence, 24 h; note: potency is the fitted concentration of half-maximal effect; nearly all actives have a fitted effect of over 40% in size
# SK-N-SH 3D tox – kills SK-N-SH neuroblastoma spheroids in orthogonal 3D test; shares compounds with ATXN2 expr inh; SK-N-SH 3D spheroid viability, PI/Hoechst imaging, 72 h; Potency, µM (top dose mostly 30.7 µM), hits mostly inhibitors; actives 70% (n = 65); AID 1347135
# SJGBM2 3D viab – SJ-GBM2 spheroid viability loss, orthogonal 3D screen; shares compounds with ATXN2 expr inh; SJ-GBM2 3D spheroid viability, PI/Hoechst imaging, 72 h; Potency, µM (highest dose often 30.7 µM), hits mostly inhibitors; actives 80% (n = 65)
# Daoy spheroid – Daoy 3D spheroid viability loss; actives 50% (n = 65); shares compounds with ATXN2 expr inh; Potency, µM (top dose mostly 30.7 µM), hits mostly inhibitors; Daoy 3D spheroid viability, PI/Hoechst imaging, 72 h
# TC32 3D caspase – caspase activation in TC32 3D spheroids, orthogonal test. actives 30% (n = 65). AID 1347138. TC32 3D spheroids, caspase-3/7 fluorescence imaging, 24 h. Potency, µM (doses to about 30.7 µM), usual class: inhibitors. shares compounds with ATXN2 expr inh
# TC32 spheroid – TC32 3D spheroid viability loss; shares compounds with ATXN2 expr inh; Potency, µM (top dose mostly 30.7 µM), usual class: inhibitors; actives 60% (n = 65); AID 1347139; TC32 3D spheroid viability, PI/Hoechst imaging, 72 h
# MG63 spheroid – kills MG-63 (6-TG R) spheroids in orthogonal 3D test | shares compounds with ATXN2 expr inh | MG-63 (6-TG R) 3D spheroid viability, PI/Hoechst imaging, 72 h | Potency, µM (titrated, usually from 30.7 µM), usual class: inhibitors | actives 50% (n = 65)
# RD 3D tox – kills RD rhabdomyosarcoma spheroids in orthogonal 3D test; shares compounds with ATXN2 expr inh; RD rhabdomyosarcoma 3D spheroid viability, PI/Hoechst imaging, 72 h; Potency, µM (series often up to 30.7 µM), actives largely listed as inhibitors; actives 50% (n = 65); AID 1347141
# The depositor's hits bear a star; i = inactive; u = inconclusive; x = no result shown; ! = not confirmed by another sample; [ ] = remark or other dose. Calls come from the whole dose curve; as a rule, active = well fitted curve in the direction sought with a large enough effect; inconclusive = small, poorly fitted or top-dose-only effect, or another doubt; inactive = no such curve, though single readings can be large; an effect the other way counts as inactive or inconclusive.
SMILES,TGFb inhibitor,HepG2 viability,RORgamma inh,Gal4-VP16 FLuc,ATXN2 expr inh,ATXN viability,SK-N-SH 3D tox,SJGBM2 3D viab,Daoy spheroid,TC32 3D caspase,TC32 spheroid,MG63 spheroid,RD 3D tox
COc1ccccc1C(CC(=O)Nc1ccc(Cl)cc1)c1ccc(OC(C)C)cc1 (stereo not given),3%,-14%,-1%,-25%,1%,i,x,x,x,x,x,x,x
COCc1c(C(=O)N2CCN(C3CCCC3)CC2)cnn1-c1ncc2c(n1)-c1ccccc1CCC2,x,x,x,x,x,i,x,x,x,x,x,x,x
O=C(c1ccco1)N1CCNCC1,x,x,x,x,-1%,i,x,x,x,x,x,x,x
CCOC(=O)c1cc(S(=O)(=O)Nc2cc(OC)ccc2OC)[nH]n1,-11%,-31%,x,x,-11%,i,x,x,x,x,x,x,x
Cc1ccccc1C(=O)Nc1cccc(-c2nnc(SCC(=O)NCc3ccco3)n2C)c1,-7%,-3%,x,x,x,x,x,x,x,x,x,x,x
COc1ccc(S(=O)(=O)Nc2cccnc2Nc2ccc(O)cc2)cc1,x,x,x,x,-15%,x,0.32µM*,0.23µM*,u,1µM*,0.57µM*,u,0.46µM*
COc1cccc2c1C(=O)c1c(O)c3c(c(O)c1C2=O)C[C@@](O)(C(=O)CO)C[C@@H]3O[C@H]1C[C@H](N)[C@@H](O)[C@H](C)O1,3.2µM*,-32%,x,x,0.43µM*!,x,0.51µM*,0.91µM*,1.6µM*,1µM*,0.81µM*,5.1µM*,9.1µM*
O=C(/C=C/c1ccco1)NC(=S)Nc1cccc([N+](=O)[O-])c1,-3%,5%,u,u,-31%,i,x,x,x,x,x,x,x
COc1cc([C@@H]2c3cc4c(cc3C(O[C@@H]3O[C@@H]5CO[C@@H](c6cccs6)OC5[C@H](O)[C@H]3O)C3COC(=O)[C@@H]32)OCO4)cc(OC)c1O (stereo not given in full),x,x,x,x,x,x,0.057µM*,0.032µM*,0.041µM*,u,0.016µM*,4.1µM*,5.7µM*
COc1ccc(-c2nc(N3CCOCC3)c3sc(CN(C)c4ncc(C(=O)NO)cn4)cc3n2)cn1,x,x,x,x,13%,x,5.1µM*,11µM*,5.1µM*,i,i,u,i
Nc1nc(Cl)nc2c1ncn2[C@@H]1O[C@H](CO)[C@@H](O)[C@@H]1F,x,x,x,x,1µM*,u,i,0.023µM*,u,i,5.1µM*,0.16µM*,u
COc1ccc(-c2ccc3ncc4c(c3c2)n(-c2ccc(N3CCNCC3)c(C(F)(F)F)c2)c(=O)n4C)cn1,x,x,x,x,7.7µM*,x,0.25µM*,0.031µM*,0.0056µM*,0.5µM*,0.13µM*,0.0056µM*,0.16µM*
CC(=O)[C@]1(O)Cc2c(O)c3c(c(O)c2[C@@H](O[C@H]2C[C@H](N)[C@H](O)[C@H](C)O2)C1)C(=O)c1ccccc1C3=O,28%,-107%,u,-68%,13µM*!,x,0.091µM*,0.16µM*,1.8µM*,7.2µM*,0.2µM*,1.1µM*,1.6µM*
CC(C)Cc1ccc(C(C)C(=O)O)cc1 (stereo not given),-13%,-24%,2%,-3%,5%,i,u,11µM*,u,i,i,i,i
COc1c(C)c2c(c(O)c1C/C=C(\C)CCC(=O)OCCN1CCOCC1)C(=O)OC2,x,x,x,x,40%,u,u,0.23µM*,u,i,u,0.81µM*,u
CC(C)(C)C(=O)OCOP(=O)(COCCn1cnc2c(N)ncnc21)OCOC(=O)C(C)(C)C,x,x,-15%[10 µM],-3%,3.5µM*!,i,5.1µM*,4.1µM*,u,i,2.6µM*,u,u
CCc1nn(C)c(-c2n[nH]c(=S)n2N)c1Cl,-15%,0%,-37%,0%,0%,i,x,x,x,x,x,x,x
Cc1ccc(/C=C/C(=O)c2ccc(C)cc2)cc1,-6%,3%,-38%,-13%,13%,i,x,x,x,x,x,x,x
CC(=O)Nc1ccc(NC(=S)NC(=O)c2cc3ccccc3o2)cc1,-12%,0%,-1%,25%,11%,i,x,x,x,x,x,x,x
C[C@]12C=CC(=O)C=C1CC[C@H]1[C@@H]3C[C@@H](O)[C@](O)(C(=O)CO)[C@@]3(C)C[C@H](O)[C@@]12F,40%,-1%,-3%,-5%,-5%,i,u,0.46µM*,i,u,7.2µM*,i,i
CCc1[nH]nc2c1C(c1ccsc1)C(C#N)=C(N)O2 (stereo not given),2%,-5%,-12%,-10%,-11%,i,x,x,x,x,x,x,x
CCCNC(=O)c1ccc(-c2nc(CS(=O)(=O)c3ccc(C)cc3)c(C)o2)cc1,2%,-23%,x,x,7%,i,x,x,x,x,x,x,x
Cn1nnnc1SCCCNCc1cc(Cl)ccc1OCc1ccccc1F,-20%,-56%,x,x,u,u,x,x,x,x,x,x,x
O=[N+]([O-])c1ccc(N2CCN(C(=S)Nc3ccccc3)CC2)cc1,-2%,0%,-4%,-3%,-8%,u,x,x,x,x,x,x,x
CCCn1nc(NC(=O)c2cccc(Cl)c2)c2cc3cccc(C)c3nc21,46%,51%,x,x,10%,i,x,x,x,x,x,x,x
COc1ccc(CNc2ccc(Br)cc2)cc1,-16%,-92%,10%,-18%,-3%,i,x,x,x,x,x,x,x
